Screening results: PubChem BioAssay, National Center for Advancing Translational Sciences (NCATS)
This is a sample that favours compounds with a hit; in the whole collection about 7.1% have one here.
SW480 rereplic: inducers of DNA re-replication in SW480 colon cancer cells. SW480 DNA re-replication, Hoechst DNA content imaging, 48 h. Potency, µM (series often up to 46.1 µM), for the others: at the top dose re-replication activation, usual class: activators. hit rate 1.8% among 340,000; also: potency is read from the fitted curve at half-maximal effect; % of control where 0% means no effect; nearly all actives have a fitted effect of over 55% in size
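Image-based DNA-content assay: after two days of treatment, nuclei were labelled with the DNA dye Hoechst and imaged, and hits were compounds raising the count of nuclei showing high fluorescence intensity.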
ATXN2 expr inh: ATXN2 expression inhibition; HEK-293 ATXN2-luciferase reporter, luminescence, 24 h; Potency, µM (highest dose often 57 µM), inactives show at the highest dose activity change, negative = inhibition, hits mostly inhibitors; hit rate 0.72% among 360,000; AID 1745845; also: potency is read from the fitted curve at half-maximal effect; % is scaled to controls: 0 for no effect and ±100 for the full control effect; nearly all actives have a fitted effect of over 55% in size
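qHTS (up to 57 uM final) was run with 24 h compound exposure of reporter cells at 37 °C. Each well was multiplexed: SteadyGlo luminescence measured ATXN2-luciferase expression after a fluorogenic Gly-Phe-AFC viability readout (25 uM final).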
IL1B secr inh: blocks inflammasome-driven IL-1 beta release; THP-1 LPS/ATP IL-1B secretion, AlphaLISA, 16 h; hits give low values; activity change, % at 57.5 µM; hit rate 4.7% among 360,000; AID 743279; in the data active = activity change below about -50%; inconclusive = mostly about -30% to -49%; also: % is scaled to controls: 0 for no effect and ±100 for the full control effect
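THP-1 cells pretreated 1 hr with compounds (up to 57.5 uM final), then stimulated with LPS (250 ng/mL final) plus ATP (1.25 mM final); secreted IL-1B measured by AlphaLISA after 16 hr, decreased signal indicating inhibition.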
MCF10A rereplic: DNA re-replication induction in MCF 10a cells; Potency, µM (titrated, usually from 46.1 µM), inactives show top-dose activity, positive = re-replication, actives largely listed as activators; hit rate 2.9% among 350,000; MCF 10A DNA re-replication, Hoechst nuclear intensity, 48 h; also: potency is read from the fitted curve at half-maximal effect; % of control where 0% means no effect; nearly all actives have a fitted effect of over 50% in size
PINK1 expr mod: changes PINK1 expression; hit rate 0.2% among 410,000; PINK1 immunofluorescence, high-content cytometry, 24 h; Potency, µM (highest dose often 76.6 µM), for the others: top-dose activation (PINK1 increase), most hits filed as activators; active = well fitted activation curve with a large enough effect; inconclusive = small, poorly fitted or top-dose-only effect; cell line not stated here; also: potency is read from the fitted curve at half-maximal effect; % of control where 0% means no effect; nearly all actives have a fitted effect of over 65% in size
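Stable cell line treated 24 h with compounds at 5 concentrations (CCCP controls), then fixed and immunostained for PINK1 plus nuclear and cell stains; PINK1 immunofluorescence quantified by laser-scanning microplate cytometry.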
ATXN viability: viability counter-screen for ATXN expression inhibitors. Potency, µM (titrated, usually from 56.7 µM), most hits filed as cytotoxic. S2 cells (HEK-293 line with an ATXN2-luciferase reporter) viability, CellTiter-Fluor protease fluorescence, 24 h. hit rate 0.49% among 400,000; also: potency is read from the fitted curve at half-maximal effect; nearly all actives have a fitted effect of over 40% in size
Starred values were filed as active, the others as inactive; i = inactive; ? = inconclusive; / = no result given; [ ] = dose if it differs, or a comment. Unless noted, calls follow the shape of the dose curve; as a rule, active = well fitted curve in the direction sought with a large enough effect; inconclusive = small, poorly fitted or top-dose-only effect, or another doubt; inactive = no such curve, though single readings can be large; an effect the other way counts as inactive or inconclusive.

SMILES	SW480 rereplic	ATXN2 expr inh	IL1B secr inh	MCF10A rereplic	PINK1 expr mod	ATXN viability
CC(=O)Nc1ccc(NC(=O)COC(=O)c2ccccc2OCc2cccc(Br)c2)cc1	/	/	/	/	1%	/
CC(=O)N1CCN(c2ccc(NC(=O)c3ccc4c(c3)OCCO4)cc2Cl)CC1	-4%	19%	-88*	?	0%	i
Brc1ccc(-c2cn3c(n2)CCc2ccc4cccnc4c2-3)cc1	?	5%	17	23µM*	9%	i
COc1ccccc1NCc1cccn1-c1nnc(N2CCCCCC2)s1	/	181%	/	/	-2%	i
Cc1ccccc1CN1c2ccccc2-c2nc(SCC(=O)Nc3cc(F)ccc3F)ncc2S1(=O)=O	/	-11%	/	/	2%	i
Cc1nc(-c2ccc(NC(=O)/C=C\C(=O)O)cc2)cs1	-80%	11%	-13	-4%	0%	i
Cc1ccccc1NC(=O)CN(c1ccc(Cl)cc1Cl)S(=O)(=O)c1ccccc1	/	-25%	/	/	0%	?
CC(C#N)Sc1ncnc2sc3c(c12)CCC3 (configuration not stated)	5%	-10%	34	?	/	i
COc1ccccc1N1CCN(C2=Nc3cccc4cccc2c34)CC1	?	29%[11.3 µM]	-56*	-2%	11%	?
CC(C)c1csc(CN2CCC(CO)(Cc3cccc(F)c3)CC2)n1	-1%	-14%	-59*	?	3%	i
CC(=O)Nc1nnc(SCC(=O)N2CCCc3ccccc32)s1	-11%	5%	16	1.8µM*	9%	?
Cc1ccc(CNC(=O)Cn2c3ncccc3c(=O)n2-c2ccc(C)cc2)cc1	/	4%	/	/	1%	i
O=C(Nc1nc2c(Cl)cccc2s1)c1ccc(Br)o1	-11%	35%	-18	4%	14µM*	i
Cc1ccc(C23CC4CC(CC(NC(=O)NCCN(C)C)(C4)C2)C3)cc1	?	?	-7	?	-2%	i
CC(C)(C)Cc1c(-c2ccc(Cl)cc2)nc2ccc(Br)cn12	/	-9%	39	/	32µM*	?
COc1ccc(NC(=O)c2ccc3c(c2)OCCO3)cc1OC	-9%	27%	-17	-1%	0%	i
CCn1c(SCC(=O)N2CCCc3ccccc32)nc2ccccc2c1=O	2%	-9%	-24	23µM*	-5%	i
Cc1ccccc1NC(=O)OCc1cccnc1Oc1ccc(Cl)cc1	4%	-23%[11.3 µM]	-79*	?	1%	i
COc1cc(NC(=O)c2cc3ccccc3cc2O)c(OC)cc1Cl	212%	/	?	?	?	i
N#CC(=Cc1ccc(-c2ccccc2)cc1)C(=O)c1ccccc1	/	9%	30	/	1%	i
Cc1cc(C)n2nc(CNC(=O)c3ccc(Cl)cc3)nc2n1	/	-1%	/	/	2%	i
O=C1N(c2ccccc2C(F)(F)F)O[C@@]1(c1ccccc1)C1CCCC1	-5%	-36%	-22	16µM*	1%	i
CN(C)c1nc2c(N)ncnc2n1C1OC(CO)C(O)C1O (configuration not stated)	0%	5%	1	0%	-1%	i
Cc1cnc(C)c(-c2cccc3c2OC(CNC(=O)c2cc(C)on2)C3)n1 (configuration not stated)	/	/	/	/	0%	i
Cc1ccc(-n2sc3cc(F)ccc3c2=O)c(C)c1	/	?	-103*	/	?	22µM*
SMILES	SW480 rereplic	ATXN2 expr inh	IL1B secr inh	MCF10A rereplic	PINK1 expr mod	ATXN viability
CN1CCC2(CC1)N=C(c1ccc(F)cc1)C(=S)N2C(=O)c1ccc(C(C)(C)C)cc1	3%	32µM*	?	8.2µM*	-2%	?
CC(C)Cn1c(SCC(=O)N2CCN(C(=O)c3ccco3)CC2)nc2ccccc2c1=O	8%	-6%	-7	0.65µM*	0%	i
COc1cccc(-c2nc(SC(C(C)=O)C(=O)N(C)C)c3c(=O)n(C)c(=O)n(C)c3n2)c1 (configuration not stated)	/	-2%	/	/	0%	i
CN(C1CCCCC1)S(=O)(=O)c1ccc2c(c1)c(=O)c(C(=O)NCc1ccccc1Cl)cn2C	/	5%	/	/	1%	i
Cc1cc(N2CCOCC2)n2nc(-c3cccc(F)c3)cc2n1	4%	-23%	30	?	20%[38.3 µM]	i
CCCCNC(=NCc1cccc(C(F)(F)F)c1)Nc1ccccc1	?	?	-83*	?	1%	i
Clc1cccc(-c2nc(NCc3cccnc3)c3ccccc3n2)c1	15%	?	-58*	?	3%[38.3 µM]	i
COc1cccc(/C=N/Nc2cc(-n3nc(C)cc3-c3ccccc3)ncn2)c1O	?	?	58	3.7µM*	?	?
Cc1ccc2[nH]cc(CCNC(=O)c3ccc4c(c3)OCO4)c2c1	?	3%	-53*	1%	-1%	i
OCCNc1nc(N2CCN(c3ccccc3)CC2)nc2ccccc12	1%	-22%	-3	7.3µM*	0%	i
O=C(NCc1ccccc1Cl)c1ccc2c(c1)ncn2-c1cccc(F)c1	/	0%	/	/	-1%	i
CCn1c(=O)c2cc(C(=O)NCCCN3CCN(C)CC3)sc2c2ccccc21	/	-5%	/	/	3%	i
OCCN=c1cc(-c2ccccc2)oc2ccc(Cl)cc12	?	-9%	-70*	?	-1%	i
CS(=O)(=O)c1ccc(-c2cn3ccccc3n2)cc1	/	23%	/	/	/	i
Cc1ccc(C(=O)CSc2nc(C(C)C)nc3ccccc23)cc1	-6%	2%[11.3 µM]	-18	-1%	2%	i
FC(F)Oc1ccc(-c2csc(NNC3=NCCCCC3)n2)cc1	6%	?	-93*	?	14%	?
CN(C)Cc1csc(Nc2ccc(C(F)(F)F)cn2)n1	/	2%	-4	/	2%	i
CCCC(C(=O)NC(C)(C)C)N(Cc1ccccc1Cl)C(=O)c1snc(C(N)=O)c1N (configuration not stated)	?	-21%	34	13µM*	14%	?
